Compound activity deposited in PubChem by National Center for Advancing Translational Sciences (NCATS).
AmpC inh no detg – blocks E. coli AmpC beta-lactamase in detergent-free assay. AmpC nitrocefin hydrolysis, absorbance 480 nm, 0.0001% Triton. Potency, µM (titrated, usually from 57.1 µM), for the others: at the top dose activity change, negative = inhibition, usual class: inhibitors. 330,000 tested, 0.52% active. AID 485341;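 note: plate controls were no compound for no effect and no enzyme for full effect; nearly all actives have a fitted effect of over 20% in size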
Target sequence (P00811 whole entry, looked up): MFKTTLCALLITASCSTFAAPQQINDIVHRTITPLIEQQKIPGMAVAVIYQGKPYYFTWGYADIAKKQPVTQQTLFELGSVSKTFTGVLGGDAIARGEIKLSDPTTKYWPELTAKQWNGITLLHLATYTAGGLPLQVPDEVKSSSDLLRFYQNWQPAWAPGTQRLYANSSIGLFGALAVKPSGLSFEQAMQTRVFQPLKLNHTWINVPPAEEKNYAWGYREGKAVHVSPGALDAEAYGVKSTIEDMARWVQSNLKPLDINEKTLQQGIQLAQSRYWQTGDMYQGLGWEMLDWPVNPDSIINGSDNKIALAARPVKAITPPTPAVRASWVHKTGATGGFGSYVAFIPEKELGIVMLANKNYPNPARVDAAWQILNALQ
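20 mM phosphate pH 7.0 + 0.01% (detergent screen) or 0.0001% Triton X-100; 5.3 nM AmpC reagent; cpd preinc 15 min RT; nitrocefin (800 uM stock) to start; A480 q20 s × 4 min; Activity was normalised to no-enzyme and no-compound control wells.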
HCV inh – HCV inhibition; Potency, µM (titrated, usually from 41.8 µM), for the others: at the top dose activity change, negative = inhibition, actives largely listed as inhibitors; 340,000 tested, 3.4% active; Huh7.5.1 HCVcc-Cre infection, luciferase reporter, 44 h; AID 651820
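After 44 h co-culture of compound, cells and HCVcc-Cre (~0.5 moi), substrate is added for 15 min at room temperature and luciferase measured over 15 sec. Cells were seeded at 1,000/well and pre-cultured 4 h.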
AMA1 RON2 block – inhibitors of Plasmodium falciparum AMA1-RON2 interaction | Potency, µM (doses to about 58.2 µM), inactives show at the top dose activity change, negative = inhibition, usual class: inhibitors | AlphaScreen AMA1-biotinylated RON2 peptide binding | 360,000 tested, 0.2% active | AID 720542;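 note: 0% = vehicle wells and -100% = peptide control; nearly all actives have a fitted effect of over 45% in size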
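AMA1 (3D7) with his tag at 25 nM final met compounds first, then biotinylated RON2 peptide at 25 nM; detection used donor plus acceptor beads, 10 µg/mL apiece, read by AlphaScreen after 30 min at room temperature.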
Pf growth 96h – P. falciparum growth inhibition at 96 hours; P. falciparum luciferase reporter growth, 96 h; Potency, µM (highest dose often 28.7 µM), for the others: top-dose activity change, negative = inhibition, actives largely listed as inhibitors; 320,000 tested, 6.9% active
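P. falciparum expressing integrated firefly luciferase grown in erythrocytes (2% hematocrit, 0.05% parasitemia final) with compounds for 96 hours at 37 C, 5% CO2. Growth inhibition read as loss of luminescence after adding luciferase detection reagent.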
Pf growth 48h – P. falciparum growth inhibition at 48 hours (one generation). 310,000 tested, 5.9% active. Potency, µM (top dose mostly 28.7 µM), for the others: at the top dose activity change, negative = inhibition, hits mostly inhibitors. AID 504832. P. falciparum luciferase growth in erythrocytes, 48 h
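Erythrocytes infected with P. falciparum carrying an integrated firefly luciferase reporter (2% hematocrit, 0.1% parasitemia final) were exposed to compounds in RPMI 1640 with 0.5% Albumax at 37 C, 5% CO2. Growth inhibition was scored as reduced luminescence.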
AmpC inh detg – inhibitors of E. coli AmpC beta-lactamase with detergent. P00811. 370,000 tested, 0.041% active. AmpC hydrolysis of nitrocefin, absorbance 480 nm, 0.01% Triton. AID 485294. Potency, µM (highest dose often 114 µM), for inactives: at the top dose activity change, negative = inhibition, most hits filed as inhibitors;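 note: 0% = no-compound wells and -100% = no-enzyme wells; nearly all actives have a fitted effect of over 25% in size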
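20 mM phosphate pH 7.0 + 0.01% (detergent screen) or 0.0001% Triton X-100; 5.3 nM AmpC reagent; cpd preinc 15 min RT; nitrocefin (800 uM stock) to start; A480 q20 s × 4 min; Activity was normalised to no-enzyme and no-compound control wells.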
Active calls of the source: *; ? = inconclusive; nt = no result shown; [ ] = remark or other dose. Hits are enriched below; roughly 11% of the tested compounds scored in any of these assays. Calls come from the whole dose curve; as a rule, active = well fitted curve in the direction sought with a large enough effect; inconclusive = small, poorly fitted or top-dose-only effect, or another doubt; inactive = no such curve, though single readings can be large; an effect the other way counts as inactive or inconclusive. Unless noted, % is set by controls: 0 for no effect and ±100 for the full control effect; potency is the fitted concentration of half-maximal effect.

SMILES	AmpC inh no detg	HCV inh	AMA1 RON2 block	Pf growth 96h	Pf growth 48h	AmpC inh detg
COc1ccccc1N1CCc2c(C)nc3c(OC)cccc3c21	-1%	?	-2%	?	13µM*	-5%
COc1ccc(OCc2nc3ccccc3[nH]2)cc1	-25%	?	9%	nt	115%	4%
COc1ccc(OC)c(N2C(=O)C(Cl)=C(N3CCCCC3)C2=O)c1	-3%	15%	6%	21%	-1%	-15%
N#C/C(C(=O)NCc1ccco1)=C1/SC=C(c2ccccc2)N1c1ccccc1	-20%	16%	-6%	5.2µM*	0%	-10%
Cc1ccccc1Cn1c2ccccc2c2cnn(CC(=O)NCCCc3ccccc3)c(=O)c21	nt	nt	nt	nt	nt	20%
N#Cc1ccccc1OCC(=O)N1CCN(S(=O)(=O)c2ccc(Cl)cc2)CC1	3%	18%	8%	10µM*	?	2%
Cc1ccc(NNC(=O)c2ccno2)cc1C	-26%	?	-15%	18%	-2%	1%
OC(CN1CCN(c2ccccn2)CC1)Cn1c2ccccc2c2ccccc21 (stereo not drawn)	136%	?	-16%	1.9µM*	?	-10%
CSc1nnc2[nH]c(=O)cc(C)n12	nt	nt	nt	nt	nt	1%
COC(=O)C(CCSC)NC(=O)Cn1ncc2c(=O)oc3ccccc3c21 (stereo not drawn)	1%	3%	5%	12µM*	nt	?
CCOc1ccc(N(CC)S(=O)(=O)N2CCCC(C(=O)Nc3ccc(OC)c(Cl)c3)C2)cc1 (stereo not drawn)	nt	nt	nt	nt	nt	17%
CCOC(=O)c1c(C)[nH]c(C)c1S(=O)(=O)N1CCC(C(=O)Nc2ccc(C)cn2)CC1	nt	nt	nt	nt	nt	6%
CC(C)(C)c1ccc(C2=NC(=O)C(CC(=O)O)S2)cc1 (stereo not drawn)	-49%	7%	9%	92%	2.6µM*	1%
OC(CNCc1ccco1)Cn1c2ccccc2c2ccccc21 (stereo not drawn)	31%	?	-7%	5%	2.3µM*	?
CCOC(=O)c1[nH]c(C)c(C(=O)OCc2ccccc2F)c1C	-22%	3.2µM*	-10%	-26%	-15%	8%
O=C(CSc1ncc2c(n1)-c1ccccc1N(Cc1ccccc1)S2(=O)=O)Nc1ccccc1	nt	nt	nt	nt	nt	-1%
CCc1cccc(C)c1NC(=O)C(CC)Sc1nncn2c1cc1occc12 (stereo not drawn)	nt	nt	nt	nt	nt	-14%
CCCCCc1nc2c(c(=O)c3ccccc3n2C)c(=O)n1C1CCCCCC1	-19%	?	-4%	12µM*	?	-1%
COC(=O)c1ccccc1NC(=O)C1=CC(c2ccc3c(c2)OCO3)=NS(=O)(=O)N1C	nt	nt	nt	nt	nt	15%
CCN(CC)CCCNc1nc2cc(OC)c(OC)cc2c2nc(-c3ccccc3)nn12	-7%	?	-2%	22%	2.3µM*	1%
CCN1CCN(c2cc(C)c3cc(NC(=O)c4cc(Br)ccc4Cl)ccc3n2)CC1	nt	nt	nt	nt	nt	-4%
CCOc1ccc(-n2nc3c(Cl)nnc(C)c3c2C)cc1	-10%	-13%	-3%	0.52µM*	0.33µM*	-10%
COc1ccc(-n2c(C)c([N+](=O)[O-])c3ccc(O)c(CN(C)C)c32)cc1	24%	-30%	-6%	?	0.83µM*	-1%
CCOC(=O)c1cccc(Nc2ncnc3ccc(C)cc23)c1	-21%	25µM*	3%	9.3µM*	12µM*	5%
COc1ccccc1N1CCN(c2nc3ccc(C)cc3n3nnnc23)CC1	nt	nt	nt	nt	nt	8%
O=C(NCCc1ccccc1)c1ccc2c(c1)N(Cc1ccc(Cl)cc1)C(=O)CS2	nt	nt	nt	nt	nt	12%
